# Measurements published in PubChem BioAssay (NCATS).
# Values joined by “and” are separate entries in the source; they are usually repeats but may differ in a detail not shown here. Identical values can stand only once. Values without a mark were called inactive. Records with an inconclusive call do not appear. Entries that show only a call come without a potency. Active and inactive are the calls of the source. Unless noted, calls come from the whole dose curve; as a rule, active = well fitted curve in the direction sought with a large enough effect; inconclusive = small, poorly fitted or top-dose-only effect, or another doubt; inactive = no such curve, though single readings can be large; an effect the other way counts as inactive or inconclusive. *1 amine or outer side, *2 acyl side, *3 side chain or, on linkers, in order; H or OH if unused. Where a SMILES comes first, the peptide text is derived from it. Bridges are numbered along the chain shown (N, C = ends). Roman numbers before positions name the chains, in order. [ ]: non-standard residue; d: D form. ξ: configuration not given here. Actinocin(9to1) = Cc1c2oc3c(C)ccc(C(=O)[*:1])c3nc-2c(C(=O)[*:2])c(N)c1=O; ξNMeV = CNC(C(=O)O)C(C)C; ξV = CC(C)C(N)C(=O)O; Sar = CNCC(=O)O
# Experiments:
# [1] = Cytotoxicity counterscreen for NFkB agonists and antagonists (AID 624476);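 note: cells exposed to compound for 48 hours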; note: potency is the fitted concentration of half-maximal effect
# [2] = qHTS Assay for Identification of Small Molecule Agonists for NFkB Signaling Pathway. (AID 624478)
# How it was run: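 NFkB-bla ME-180 cells (beta-lactamase reporter under NFkB response element) were plated overnight, treated with compound plus TNF alpha at 10 pM final (its EC50) for 5 hrs at 37 C, then loaded with LiveBLAzer substrate for 2 hrs.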
# [3] = qHTS Assay for Identification of Small Molecule Antagonists for NFkB Signaling Pathway. (AID 624479; calls by dose curve;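 note: pathway stimulated with TNF alpha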; note: potency is the fitted concentration of half-maximal effect)
# [4] = Cell Proliferation Assay against the TMD8 Cell Line (Caspase readout at 16 hrs) (AID 651712); note: potency is the fitted concentration of half-maximal effect
# How it was run: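 TMD8 cells (500/well) in phenol-red-free RPMI with glutamine, 5% FBS, were exposed to compounds for 16 h at 37 °C. Caspase 3/7 activation was read by Caspase-Glo luminescence; percent activity normalised to DMSO (0%) and 9.2 uM bortezomib final (100%).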
# [5] = Cell Proliferation Assay against the TMD8 Cell Line (Caspase readout at 8 hrs) (AID 651713); note: potency is the fitted concentration of half-maximal effect
# How it was run: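 TMD8 cells (500/well) in phenol red-free RPMI with 5% FBS were treated with compounds for 8 h at 37C, 5% CO2. Caspase-Glo 3/7 luminescence was read after 15 min at room temperature and normalised to DMSO (0%) and 9.2 uM bortezomib (100%).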
# [6] = S16 Schwann cell PMP22 intronic element beta-lactamase assay (AID 624044; calls by dose curve; note: nearly all actives have a fitted effect of over 15% in size)
# How it was run: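 Rat S16 Schwann cells with beta-Lac driven by a PMP22 intronic element, compound-treated 24 h at 37 °C. LiveBLAzer FRET B/G read: 460 nm normalized to potassium clavulanate vs DMSO; 535 nm FRET as viability; concentration-effect curves classified.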
# [7] = qHTS assay for small molecule agonists of the antioxidant response element (ARE) signaling pathway (AID 651741; active = well fitted activation curve with a large enough effect in the signal ratio; the % refers to the signal ratio; note: potency is the fitted concentration of half-maximal effect)
# How it was run: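 ARE-bla HepG2 cells (beta-lactamase reporter under ARE control) were plated at 2,000 cells/well, preincubated 5 h at 37 C/5% CO2, then treated with DMSO-dissolved compounds for 16 h at 37 C; LiveBLAzer B/G FRET substrate added, fluorescence read after 2 h at room temperature.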
# [8] = qHTS assay for small molecule activators of the p53 signaling pathway (AID 651743; active = well fitted activation curve with a large enough effect in the signal ratio, not every such curve was filed as active; the % refers to the signal ratio; note: series mostly up to about 92 µM); conditions: HCT-116 p53RE-bla, beta-lactamase FRET ratio, 16 h; activation: hits give high values
# How it was run: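 p53RE-bla HCT-116 cells with a stably integrated beta-lactamase reporter under p53 response elements were plated, rested 5 hours at 37 C/5% CO2, then exposed to compounds in DMSO for 16 hours at 37 C. LiveBLAzer B/G FRET substrate was read after 2 hours at room temperature.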
# [9] = qHTS assay for small molecule disruptors of the mitochondrial membrane potential - 1 hr assay (AID 651754; calls by dose curve; note: nearly all actives have a fitted effect of over 35% in size)
# How it was run: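 HepG2 cells, attached overnight at 37C, were exposed to compound or DMSO vehicle for 1 hr at 37C, 5% CO2, then stained with Mito-MPS dye for 30 min. Red aggregate versus green monomer fluorescence reports membrane potential.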
# [10] = qHTS assay for small molecule disruptors of the mitochondrial membrane potential - 5 hr assay (AID 651755; calls by dose curve; note: nearly all actives have a fitted effect of over 40% in size)
# How it was run: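 HepG2 cells, attached overnight at 37C, were exposed to compound or DMSO for 5 hr at 37C, 5% CO2. Mito-MPS dye was then added for 30 min, and fluorescence read at 490/535 nm (monomers) and 540/590 nm (aggregates).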
# [11] = target: Tumor necrosis factor (Homo sapiens) (UniProt P01375); assay: qHTS assay to identify small molecules that stimulate Tumor Necrosis Factor-alpha (TNF-alpha) secretion (AID 651757; active = well fitted curve in the direction sought with a large enough effect in the signal ratio; the % refers to the signal ratio)
# How it was run: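 THP-1 cells were exposed to compounds for 17 hrs at 37 C, after which secreted TNF-alpha was measured by homogeneous HTRF (TR-FRET) using cryptate- and XL665-labeled anti-TNF-alpha antibodies, read after 3 hr at room temperature.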
# [12] = qHTS assay to identify small molecules that stimulate interleukin-8 (IL-8) secretion (AID 651758; active = well fitted activation curve with a large enough effect in the signal ratio; the % refers to the signal ratio; note: potency is the fitted concentration of half-maximal effect)
# How it was run: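 THP-1, 2000 cells/well; cpd 16 h, 37 C; add cryptate + XL665 anti-IL-8 Abs; RT 1-3 h; TR-FRET read.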
# [13] = qHTS assay for environmental chemicals that activate the Aryl hydrocarbon Receptor (AhR) signaling pathway (AID 651777); conditions: 1A2-DRE human hepatoma cells, luciferase, 24 h; hits give high values; note: nearly all actives have a fitted effect of over 15% in size
# How it was run: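 Human hepatoma 1A2-DRE cells, stably carrying a dioxin response element and CYP1A2 promoter driving luciferase, were exposed to compounds for 24 hr at 37 C and 5% CO2. Luciferase signal was then read after 30 min One-Glo at room temperature.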
# [14] = target: Peroxisome proliferator-activated receptor alpha (Homo sapiens) (UniProt Q07869); assay: qHTS assay for small molecule agonists of the peroxisome proliferator-activated receptor alpha (PPARalpha) signaling pathway (AID 651778); conditions: PathHunter PPARalpha complementation, chemiluminescence, 6 h; max response: hits give high values; note: potency is the fitted concentration of half-maximal effect
# How it was run: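 Cells plated at 2,000/well and held overnight at 37 C, 5% CO2, then compound added by pin tool for 6 hr; after PathHunter detection reagent and 60 min at room temperature, chemiluminescence from enzyme complementation was read.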
# [15] = S16 Schwann cell PMP22 intronic element firefly luciferase assay (AID 624032); note: series mostly up to about 58 µM; nearly all actives have a fitted effect of over 30% in size
# How it was run: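 Rat S16 Schwann cells stably carrying a PMP22 intronic element-driven Fluc reporter were seeded overnight, then exposed to compounds for 24 h at 37 °C. Luminescence was normalized to PTC124 (positive control) and DMSO (0% activity).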
# [16] = qHTS assay for small molecule activators of the nuclear factor-kappa B (NF-kB) signaling pathway (AID 651749; active = well fitted activation curve with a large enough effect in the signal ratio; the % refers to the signal ratio; note: series mostly up to about 77 µM); conditions: NF-kB-bla ME-180 cells, beta-lactamase FRET ratio, 16 h; hits give high values
# How it was run: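 ME-180 cells stably carrying a beta-lactamase reporter under an NF-kB response element were exposed to compound or DMSO vehicle for 16 hr at 37C, 5% CO2. Pathway activation was read by FRET, since reporter expression disrupts FRET.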
# Chain of Peroxisome proliferator-activated receptor alpha (Homo sapiens) (Q07869 whole entry, looked up): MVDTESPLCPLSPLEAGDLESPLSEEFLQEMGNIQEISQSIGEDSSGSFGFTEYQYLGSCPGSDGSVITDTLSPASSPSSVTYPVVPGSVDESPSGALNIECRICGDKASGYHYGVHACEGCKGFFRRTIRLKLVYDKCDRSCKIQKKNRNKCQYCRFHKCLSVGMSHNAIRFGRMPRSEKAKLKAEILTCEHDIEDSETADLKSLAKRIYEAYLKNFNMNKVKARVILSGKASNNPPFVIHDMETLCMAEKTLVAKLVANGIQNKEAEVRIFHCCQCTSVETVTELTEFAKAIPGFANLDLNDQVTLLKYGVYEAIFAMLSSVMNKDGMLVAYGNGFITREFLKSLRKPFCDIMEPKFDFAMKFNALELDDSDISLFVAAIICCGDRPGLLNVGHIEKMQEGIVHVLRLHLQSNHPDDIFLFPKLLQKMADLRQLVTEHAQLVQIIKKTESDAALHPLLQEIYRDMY
# Chain of Tumor necrosis factor (Homo sapiens) (P01375 whole entry, looked up): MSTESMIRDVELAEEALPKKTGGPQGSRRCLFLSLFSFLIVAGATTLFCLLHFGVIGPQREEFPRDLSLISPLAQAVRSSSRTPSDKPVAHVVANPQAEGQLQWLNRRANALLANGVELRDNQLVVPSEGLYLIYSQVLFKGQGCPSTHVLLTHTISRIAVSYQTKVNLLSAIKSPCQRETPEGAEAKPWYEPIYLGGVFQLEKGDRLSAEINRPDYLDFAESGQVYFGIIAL
smiles,measurement,setting,value
CCCCCCCCCCCCCCCCCCOP(=O)([O-])OC1CC[N+](C)(C)CC1,Potency,[1],inactive
same,outcome,[2],inactive
same,Potency,[3],inactive
same,Potency,[4],inactive
same,Potency,[5],inactive
O=C(O)c1cc(=O)c2c3nc4ccccc4oc-3cc(=O)c2[nH]1,Potency,[6],inactive
CCOC(=O)C1=C(C)NC(C)=C(C(=O)OCC)C1c1ccccc1C=CC(=O)OC(C)(C)C,Potency,[6],inactive
CCCCCCCC/C=C\CCCCCCCC(=O)O,Potency,[6],inactive
same,Potency,[7],inactive
same,activation,[8],0.394% and 0.396%
same,outcome,[9],inactive
same,outcome,[10],inactive
same,outcome,[11],inactive
same,Potency,[12],inactive
same,activation,[13],-1.87% and 0.641%
same,Potency,[14],35.5 µM (active)
O=c1cc(C2=CC=CC3Sc4ccccc4SC23)oc(N2CCOCC2)c1 (stereo not drawn),outcome,[2],inactive
same,Potency,[4],8.33 µM (active)
same,Potency,[5],7.43 µM (active)
CCC1(O)CC2CN(CCc3c([nH]c4ccccc34)[C@@](C(=O)OC)(c3cc4c(cc3OC)N(C=O)[C@H]3[C@](O)(C(=O)OC)[C@H](OC(C)=O)[C@]5(CC)C=CCN6CC[C@]43[C@@H]65)C2)C1 (stereo partly drawn),Potency,[1],inactive
same,outcome,[2],inactive
same,Potency,[3],inactive
same,Potency,[5],1.32 µM (active)
CC[C@@H](C(=O)O)C1CC[C@H](C)C([C@@H](C)[C@H](O)[C@H](C)C(=O)[C@H](CC)C2O[C@]3(C=C[C@@H](O)[C@]4(CC[C@@](C)(C5CC[C@](O)(CC)[C@H](C)O5)O4)O3)[C@H](C)C[C@@H]2C)O1 (stereo partly drawn),outcome,[2],inactive
COC(=O)C1=C(C)NC(C)=C(C(=O)OCCCN2CCC(c3ccccc3)(c3ccccc3)CC2)[C@H]1c1cccc([N+](=O)[O-])c1,outcome,[2],inactive
same,Potency,[3],23.7 µM (active)
Nc1c(N=Nc2ccc(-c3ccc(N=Nc4cc(S(=O)(=O)O)c5ccccc5c4N)cc3)cc2)cc(S(=O)(=O)O)c2ccccc12,Potency,[6],inactive
CCC1(Cc2ccc(N)cc2)CCC(=O)NC1=O (stereo not drawn),Potency,[1],inactive
same,Potency,[3],inactive
same,Potency,[4],inactive
same,Potency,[5],inactive
"Cc1c2oc3c(C)ccc(C(=O)N[C@@H]4C(=O)NC(C(C)C)C(=O)N5CCC[C@H]5C(=O)N(C)CC(=O)N(C)C(C(C)C)C(=O)O[C@@H]4C)c3nc-2c(C(=O)N[C@@H]2C(=O)NC(C(C)C)C(=O)N3CCC[C@H]3C(=O)N(C)CC(=O)N(C)C(C(C)C)C(=O)O[C@@H]2C)c(N)c1=O (stereo partly drawn) (I: T[ξV]P[Sar][ξNMeV] / II: T[ξV]P[Sar][ξNMeV]; ester I:1-I:C, II:1-II:C; linker I:N-II:N via Actinocin(9to1))",Potency,[1],0.0013 µM (active)
same,outcome,[2],inactive
same,Potency,[3],0.0119 µM (active)
CC(C)(C)C(=O)OCOC(=O)[C@@H]1N2C(=O)[C@@H](N=CN3CCCCCC3)[C@H]2SC1(C)C,Potency,[6],inactive
O=C(O)CCC(=O)C(=O)O,Potency,[15],inactive
same,activation,[8],-2.86%
same,activation,[16],0.211%
same,outcome,[11],inactive
same,Potency,[12],inactive
same,activation,[13],0.4%
same,max response,[14],4.88%
O=S(=O)(O)c1cc(O)c2c(N=Nc3ccc(Nc4ccccc4)c4c(S(=O)(=O)O)cccc34)cc(S(=O)(=O)O)cc2c1,Potency,[6],inactive
CC(C)N=c1cc2n(-c3ccc(Cl)cc3)c3ccccc3nc-2cc1Nc1ccc(Cl)cc1,Potency,[6],inactive
CC1=C2[C@@H]([C@H](C)CC[C@H]2/C=C(\C)C(=O)O)[C@H](O)C1,Potency,[7],inactive
same,activation,[8],-3.64%
same,activation,[16],-0.741%
same,outcome,[9],inactive
same,outcome,[10],inactive
same,outcome,[11],inactive
same,Potency,[12],inactive
same,activation,[13],1.08%
same,max response,[14],-2.98%
CN(NC(=O)CC(=O)NN(C)C(=S)c1ccccc1)C(=S)c1ccccc1,Potency,[1],inactive
same,outcome,[2],inactive
same,Potency,[3],inactive
same,Potency,[4],inactive
same,Potency,[5],inactive
Cc1ccccc1,Potency,[7],inactive
same,activation,[8],0.393% and -4.17%
same,outcome,[9],inactive
same,outcome,[10],inactive
same,outcome,[11],inactive
same,activation,[13],0.0379% and -2.19%
same,max response,[14],0.399% and -0.58%
O=C(O)CC/C=C\CC[C@H]1[C@@H](N2CCCCC2)[C@@H](O)C[C@@H]1OCc1ccc(-c2ccccc2)cc1,Potency,[1],inactive
same,outcome,[2],inactive
same,Potency,[3],inactive
same,Potency,[4],inactive
same,Potency,[5],inactive
CC1=C(/C=C/C(C)=C/C=C/C(C)=C/CO)C(C)(C)CCC1,Potency,[7],68.6 µM (active) and 42.2 µM (active)
same,activation,[8],-4.27% and -5.83%
same,activation,[16],-0.416% and -2.98%
same,outcome,[9],inactive
same,outcome,[11],inactive
same,Potency,[12],37.6 µM (active)
same,activation,[13],1.25% and 1.27%
same,max response,[14],-3.78% and -1.63%
O=C(O)CN(CCN(CC(=O)O)CC(=O)O)CC(=O)O,Potency,[15],inactive
same,Potency,[6],inactive
same,activation,[8],-1.95% and 0.161%
same,activation,[13],2.06% and 1.21%
same,max response,[14],2.01% and 0.29%
